Rab9 promoter act = Rab9 promoter activation | Huh7 Rab9 promoter-luciferase reporter, luminescence, 24 h | Potency, µM (titrated, usually from 9.22 µM), most hits filed as activators | 320,000 tested, 2.8% active; further: nearly all actives have a fitted effect of over 60% in size
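Cell-based reporter: Huh7 stable for Rab9 promoter-driven luciferase, plated in reduced-serum medium with 10% FBS at 1500 cells/well, compound-treated 24 h at 37 °C, luminescence read after 10 min reagent.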
ELG1 repair inh = ELG1-dependent DNA repair inhibition; HEK293T ELG1-luciferase reporter, luminescence, 16 h; DNA damage induced by 5-fluorouridine; Potency, µM (series often up to 46.1 µM), hits mostly inhibitors; 330,000 tested, 2.3% active; AID 504467; further: nearly all actives have a fitted effect of over 55% in size
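Overnight (16 hr) co-exposure of 2,000 cells/well to 5-fluorouridine and compound at 37 °C preceded detection. Luciferase was quantified via ONE-Glo luminescence; loss of signal denotes inhibition.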
ELG1 genotox = induces genotoxicity in HEK293T cells with luciferase-tagged ELG1 | HEK293T ELG1-luciferase reporter, luminescence, 16 h | Potency, µM (top dose mostly 46 µM), actives largely listed as activators | 330,000 tested, 1.3% active; further: nearly all actives have a fitted effect of over 60% in size
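Cells (2,000/well) expressing the ELG1-luciferase fusion are dosed by pin tool and kept 16 hr at 37 °C, 5% CO2. Signal comes from ONE-Glo luciferase reagent after 30 min at room temperature.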
NPC1 promoter act = NPC1 promoter activation | Potency, µM (highest dose often 9.22 µM), most hits filed as activators | Huh7 NPC1 promoter luciferase reporter, 24 h | 320,000 tested, 2.4% active | AID 485313; further: nearly all actives have a fitted effect of over 60% in size
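Stable NPC1-promoter luciferase Huh7 line; cpd (DMSO) 24 h, 37 °C, 5% CO2; Amplite luciferase reagent 10 min RT; luminescence readout. qHTS format.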
FLuc modulator = counter-screen for miR-21 project: firefly luciferase inhibitors or activators; 360,000 tested, 6.9% active; Potency, µM (doses to about 57.5 µM), hits mostly inhibitors; purified FLuc, Km substrates, luminescence inhibition; P08659; AID 588342; further: nearly all actives have a fitted effect of over 55% in size
Target sequence (P08659 whole entry, looked up): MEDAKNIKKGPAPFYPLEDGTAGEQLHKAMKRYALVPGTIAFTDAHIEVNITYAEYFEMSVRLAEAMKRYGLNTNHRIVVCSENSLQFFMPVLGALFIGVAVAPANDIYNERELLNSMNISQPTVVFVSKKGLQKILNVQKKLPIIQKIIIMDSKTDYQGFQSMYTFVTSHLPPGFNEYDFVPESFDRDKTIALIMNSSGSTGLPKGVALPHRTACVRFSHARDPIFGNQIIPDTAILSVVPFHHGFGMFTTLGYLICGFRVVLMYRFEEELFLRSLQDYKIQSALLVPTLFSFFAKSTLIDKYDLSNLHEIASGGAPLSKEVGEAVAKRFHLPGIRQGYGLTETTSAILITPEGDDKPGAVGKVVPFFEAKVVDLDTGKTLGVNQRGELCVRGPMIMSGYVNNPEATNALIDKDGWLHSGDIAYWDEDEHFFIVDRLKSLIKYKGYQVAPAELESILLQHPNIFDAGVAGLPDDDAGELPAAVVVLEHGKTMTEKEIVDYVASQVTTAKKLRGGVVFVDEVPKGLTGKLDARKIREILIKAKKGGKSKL
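Purified P. pyralis luciferase, 10 nM final, with Km-level 10 uM D-luciferin and 10 uM ATP in 50 mM Tris acetate pH 7.5, 10 mM Mg acetate, 0.01% Tween-20, 0.05% BSA; 6-point qHTS titration about 60 µM downward; luminescence read.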
SMN2 splice up = enhancers of SMN2 splice variant expression; 210,000 tested, 2.8% active; AID 1458; Potency, µM (series often up to 46.1 µM), usual class: activators; HEK293 SMN2-luciferase splicing reporter, luminescence, 30-36 h; further: nearly all actives have a fitted effect of over 55% in size
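qHTS luciferase splicing reporter: luminescence rises when SMN2 exon 7 is included in transfected HEK293 cells. Compound exposure lasted 30-36 h at 37C, with 4.5 mM final sodium butyrate as control, followed by a ONE-Glo read.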
Numbers stand for hits; – = inactive; ? = inconclusive; · = not tested or not shown; [ ] = remark or other dose. An excerpt weighted towards active compounds, which were near 9.4% of everything screened. The call rests on the fitted dose curve; in most records, active means well fitted curve in the direction sought with a large enough effect; inconclusive means small, poorly fitted or top-dose-only effect, or another doubt; inactive means no such curve, though single readings can be large; an effect the other way counts as inactive or inconclusive.

SMILES | Rab9 promoter act | ELG1 repair inh | ELG1 genotox | NPC1 promoter act | FLuc modulator | SMN2 splice up
CCOC(=O)C(C)n1nc(/C=C/c2ccc(OC)cc2)ccc1=O (centres undefined) | – | – | – | – | – | –
CC(C)OCCCNc1ncnc2c1cnn2-c1ccccc1 | 0.447µM | ? | – | 1.41µM | 4.26µM | –
CCOc1ccc(CCNC(=O)c2cc(-c3ccccc3)c(N3CCOCC3)s2)cc1OCC | – | 16µM | – | – | – | ·
CCCC(=O)Nc1nc(C)c(-c2csc(Nc3ccc(Cl)cc3)n2)s1 | – | ? | – | – | ? | ?
N#Cc1ccc(CN2CC[C@@]3(CCCN(C(=O)c4cnccn4)C3)C2)cc1 | · | · | · | · | · | –
CCOc1nc(-c2ccccc2)ccc1-c1noc(-c2cccs2)n1 | – | – | – | – | ? | –
Cc1ccc2c(C(=O)N3CCN(c4ccccc4)CC3)cc(-c3cccnc3)nc2c1C | – | ? | – | – | – | –
COc1ccccc1OCCSc1nc2ccccc2n1CCC(=O)O | – | ? | – | – | 27µM | ·
Cc1ccc(-n2c(C)cc(C(=O)CSc3nncs3)c2C)cc1 | 0.501µM | ? | ? | 1µM | 3.01µM | –
COc1ccc(-c2csc(NC(=O)C3CC(=O)N(c4ccc5c(c4)OCCO5)C3)n2)cc1 (centres undefined) | – | 23µM | – | – | – | ·
CN1CCc2nc(N)nc(-c3nc(N)nc4c3CN(C)CC4)c2C1 | · | · | · | · | · | –[9.22 µM]
O=C(NCCc1ccc(O)c(O)c1)C1COc2ccccc2O1 (centres undefined) | – | – | – | – | – | ·
Cn1cc(C(=O)NCc2ccc(Cl)cc2)c(=O)c2cc(S(=O)(=O)N3CCCCCC3)ccc21 | · | · | · | · | – | –
COc1ccc(S(=O)(=O)N2CCOCC2)cc1NC(=O)COC(=O)c1ccc([N+](=O)[O-])s1 | · | 23.1µM | – | · | · | ·
CCOc1ccc(CNC(=O)c2c(C)nn(-c3ccc(F)cc3)c2-n2cccc2)cc1 | · | · | · | · | – | ·
COc1ccc2nc(N3CCCC(C(=O)NCCCN4CCN(C)CC4)C3)sc2c1 (centres undefined) | – | ? | – | – | 17µM | –
CSc1cccc(NC(=O)c2cnn3ccccc23)c1 | 2µM | ? | ? | 2.51µM | 4.26µM | ·
N=C1/C(=C\c2ccc(SCc3ccccc3)o2)C(=O)N=C2SC=NN12 | – | – | – | – | 13µM | –
Cc1c2cn[nH]c(=O)c2c(C)n1-c1ccccc1 | – | ? | – | – | 6µM | ·
Cc1nnsc1C(=O)Oc1ccccc1Cl | · | · | · | · | – | ·
CCSc1ncc(/C=N/Nc2ccc([N+](=O)[O-])cc2)n1C | 0.71µM | ? | ? | 0.79µM | ? | ?
CC(=O)c1cccc(NC(=O)c2cc(C(C)C)on2)c1 | 4.47µM | ? | 9.2µM | 0.631µM | 6.75µM | ?
COc1ccc(C(=O)NCCSc2ccccn2)cc1 | 0.4µM | ? | 1µM | 0.71µM | 2.1µM | 2.8µM
CCN(CC)c1ccc(NC(=O)CCCOc2cccc(C)c2)cc1 | – | – | – | – | – | –
CC1CCCCN1C(=O)CSc1nc2ccccc2nc1Cc1ccc(Cl)cc1 (centres undefined) | · | · | · | · | – | ·
SMILES | Rab9 promoter act | ELG1 repair inh | ELG1 genotox | NPC1 promoter act | FLuc modulator | SMN2 splice up
COc1ccc(/C=C2\CCc3ccccc3C2=O)cc1OC | – | ? | – | – | 5.4µM | –
CC1=NN(c2ccccc2)C(=O)/C1=C/c1cccs1 | – | ? | – | – | 8.49µM | –
COc1cc(/C=C2\SC(=Nc3ccccc3)N(CCc3c[nH]c4ccccc34)C2=O)ccc1OC(C)C(=O)O (centres undefined) | – | – | – | – | – | –
CCC(=O)N1c2ccc(S(=O)(=O)NCc3ccc(F)cc3)cc2CC1C (centres undefined) | · | · | · | · | – | –
C=C(C)CNC(=S)Nc1cccc(S(=O)(=O)NC2=NCCC2)c1 | – | – | – | – | – | –
CCOc1ccc(CCNC(=O)c2cccc(-n3c(C)nc4cccnc43)c2)cc1 | · | · | · | · | – | ·
O=c1c(=O)n(-c2ccccc2)ccn1Cc1c(F)cccc1Cl | · | · | · | · | – | ·
CCc1ccccc1N1CC(c2nnc(NC(=O)c3ccco3)s2)CC1=O (centres undefined) | · | · | · | · | – | ·
O=C(O)CSc1cc(-c2ccccc2)nc2ccccc12 | · | · | · | · | · | –[9.22 µM]
CCOc1ccc(C(C)NC(=S)NC2CCCCC2)cc1OCC (centres undefined) | – | 23µM | – | – | – | –
O=C(COc1ccc(F)cc1Br)N1CCc2ccccc21 | 0.63µM | ? | 1.6µM | 2.8µM | 0.76µM | 11µM
CSC(=S)N/N=C(\C)c1ccccc1 | – | ? | ? | – | 21.3µM | –
COc1cccc2cc(-c3nc(-c4cccs4)no3)c(=O)oc12 | · | · | · | · | 0.0757µM | –
Clc1ccc(C2=NNC(=NCC3CCCO3)SC2)cc1 (centres undefined) | ? | ? | – | 3.2µM | 12µM | 11µM
C[N+](C)(C)[C@H](Cc1c[nH]c(=S)[nH]1)C(=O)O | · | · | · | · | · | –[9.22 µM]
O=C(Nc1ccccc1Cl)c1ccccc1 | – | ? | ? | – | – | –
Cc1cc(=O)oc2c1ccc1oc(/C(=N/O)c3ccccc3)c(C)c12 | – | 16µM | – | – | – | ·
O=C(c1cccc2ccccc12)C1CCCN(C(=O)c2ccc(N3CCOCC3)cc2)C1 (centres undefined) | – | 16µM | – | – | ? | ·
CC(C)CN1CCc2nc(N3CCN(C)CC3)ncc2C1 | · | · | · | · | – | ·
O=C(N/N=C/c1ccc(F)cc1)c1ccccc1 | 2µM | ? | ? | 2.8µM | 12µM | 18µM
C/C(=N/Nc1cc(-c2ccccc2)nc(-c2ccccc2)n1)c1ccc(O)cc1 | – | – | – | – | 10.7µM | ·
CC(=O)Nc1ccc2nc(-c3cccnc3)[nH]c2c1 | – | – | – | – | ? | –
CCOC(=O)c1ccc(CNC(=O)CSc2nc(NC(=O)c3ccccc3)c3c(C)c(C)oc3n2)cc1 | – | 14.6µM | – | – | – | –
CCOC(=O)N1CCN(C(=O)C2CCCN(Cc3nc(-c4ccc(Cl)cc4)oc3C)C2)CC1 (centres undefined) | – | 4.61µM | – | – | – | –
COC(=O)C1=C(C)NC(=O)/C1=C\c1cc(C)n(-c2cccc(C)c2)c1C | – | ? | – | – | 26.9µM | –
O=C(Cn1ncc2c1-c1ccccc1OC2)N1CCN(Cc2ccc3c(c2)OCO3)CC1 | – | 23µM | – | – | – | –

High-throughput results deposited in PubChem by National Center for Advancing Translational Sciences (NCATS).
